Results on seven molecules are retold here after PubChem BioAssay (Tox21).

A short description of assay [1]: qHTS assay to identify small molecule antagonists of the estrogen related receptor signaling pathway with the pleiotropic PPARgamma coactivator (PGC) from Tox21 10K library - cell viability counter screen (AID 1224840; active = well fitted cell-killing curve with a large enough effect in the repeat runs, not every such curve was filed as active; also: nearly all actives have a fitted effect of over 40% in size; also: potency is read from the fitted curve at half-maximal effect). The gist of the method: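 PGC/ERR cells (2,000/well) plated 6 h, then compound-treated for 17.5 h at 37 C. Viability measured by CellTiter-Fluor fluorescence after 30 min at 37 C, multiplexed with the pathway assay.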
Background: In qHTS, concentration-response curves come from the screen itself.

A short description of assay [2]: qHTS assay to identify small molecule agonists of the estrogen related receptor signaling pathway with the pleiotropic PPARgamma coactivator (PGC) from Tox21 10K library (AID 1224842). Also: nearly all actives have a fitted effect of over 15% in size. The gist of the method: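 PGC/ERR reporter cell line, 2,000 cells per well, incubated 6 h at 37 C before 23 nL compound in DMSO was added. After 18 h at 37 C, One-Glo luminescence read following 30 min at room temperature.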

Assay [3] concerns the target Thyrotropin receptor (Homo sapiens) (UniProt P16473). The experiment in a line: qHTS assay to identify small molecule agonists of the thyroid stimulating hormone receptor (TSHR) signaling pathway (AID 1224843; calls by dose curve; also: nearly all actives have a fitted effect of over 45% in size; also: potency is read from the fitted curve at half-maximal effect). The gist of the method:
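Steps: seed 800 TSHR-HEK293 cells per well; add test compound and hold 30 min at ambient temperature; dispense cAMP-d2 then anti-cAMP cryptate; incubate 1 h at ambient; measure fluorescence intensity.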

Assay [4] in a line: qHTS assay to identify small molecule agonists of the hypoxia (HIF-1) signaling pathway - cell viability counter screen (AID 1224844; calls by dose curve; also: nearly all actives have a fitted effect of over 50% in size; also: potency is read from the fitted curve at half-maximal effect). The method, boiled down:
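HRE-bla ME-180 cells, 2,000/well in 0.5% dialyzed FBS medium, treated 17 h at 37C with compounds. Viability read in the same wells as the bla reporter, by CellTiter-Glo luminescence after 30 min at room temperature.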

Assay [5] can be described thus: qHTS assay to identify small molecule agonists of H2AX (AID 1224845; active = well fitted activation curve with a large enough effect in the signal ratio in the repeat runs, not every such curve was filed as active; the % refers to the signal ratio; also: potency is read from the fitted curve at half-maximal effect). The gist of the method:
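Wild-type CHO-K1 cells, plated overnight, exposed 3hr at 37C to 15 concentrations (0.76% DMSO final). Lysed, then HTRF anti-pH2AX (S139) cryptate and anti-H2AX-d2 antibodies, 24 hr room temperature; 665/620 nm emission read.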

Assay [6] is described as follows: qHTS assay to identify small molecule agonists of H2AX - cell viability counter screen (AID 1224847; calls by dose curve; also: nearly all actives have a fitted effect of over 30% in size; also: potency is read from the fitted curve at half-maximal effect). The method, boiled down:
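CHO-K1 cells plated overnight at 37C, then exposed 3 h at 37C to compounds at 15 concentrations (0.76% DMSO final). Viability by CellTiter-Glo luminescence after 30 min at room temperature.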

A short description of assay [7]: A CellTox Green Cytotoxicity Assay to monitor cytotoxicity in HEK293 cells - 0 hour (AID 1224869). Also: nearly all actives have a fitted effect of over 50% in size. The gist of the method:
(§1)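 HEK293 cells, 600/well, were preincubated 5 hours and then exposed to compounds at 37 C for up to 40 hours. A cell-impermeant cyanine dye staining dead-cell DNA was read by fluorescence at 0, 8, 16, 24, 32 and 40 h time points.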

A short description of assay [8]: qHTS RealTime-Glo MT Cell Viability Assay in HepG2 cells - 40 hour (AID 1224870). Also: nearly all actives have a fitted effect of over 50% in size. Also: potency is read from the fitted curve at half-maximal effect. The method, boiled down:
(§2)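 HepG2 cells (600/well) mixed with RealTime-Glo MT reagent, settled 5 h at 37 C/5% CO2 before compound addition. Nonlytic NanoLuc luminescence from viable-cell prosubstrate reduction read repeatedly during 40 h treatment at 37 C.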

Assay [9] in a line: qHTS RealTime-Glo MT Cell Viability Assay in HEK293 cells - 40 hour (AID 1224874). Also: nearly all actives have a fitted effect of over 50% in size. Also: potency is read from the fitted curve at half-maximal effect. To be noted: RealTime-Glo luminescence; max response: hits give low values. The gist of the method:
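600 cells/well were plated with the nonlytic NanoLuc/prosubstrate reagent, pre-incubated 5 h, then given 23 nL of compound in DMSO. Incubation at 37 C for 40 h, with luminescence from viable-cell-reduced substrate read repeatedly from 0 h.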

Assay [10] can be described thus: A CellTox Green Cytotoxicity Assay to monitor cytotoxicity in HEK293 cells - 24 hour (AID 1224875). Also: nearly all actives have a fitted effect of over 45% in size. Also: potency is read from the fitted curve at half-maximal effect. The gist of the method: as §1
Assay [11] is described as follows: A CellTox Green Cytotoxicity Assay to monitor cytotoxicity in HepG2 cells - 16 hour (AID 1224876). Also: nearly all actives have a fitted effect of over 45% in size. Also: potency is read from the fitted curve at half-maximal effect. The gist of the method:
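HepG2 cells, 600/well, preincubated 5 h with CellTox Green dye, then exposed to Tox21 compounds in DMSO at 37 C for up to 40 h. Dead-cell DNA fluorescence read at the indicated time point.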

Assay [12] is described as follows: qHTS assay to identify small molecule antagonists of the estrogen related receptor (ERR) signaling pathway from Tox21 library (AID 1224848). Also: nearly all actives have a fitted effect of over 50% in size. Also: potency is read from the fitted curve at half-maximal effect. The gist of the method: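 Luminescent reporter read-out (ONE-Glo) from NTP's ERR cell line after 18 h treatment at 37 C with DMSO-dissolved Tox21 compounds; cells pre-plated 6 h beforehand at 2,000 per well.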
A short description of assay [13]: qHTS assay to identify small molecule agonists of the estrogen related receptor (ERR) signaling pathway from Tox21 library (AID 1224849; calls by dose curve; also: nearly all actives have a fitted effect of over 15% in size). To be noted: ERR reporter cell line, ONE-Glo luciferase, 18 h; at 92.4 µM (top of the series) unless noted. The gist of the method: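 ERR reporter cells (NTP line) pre-incubated 6 hours at 37 C, then exposed to compounds for 18 hours at 37 C. ONE-Glo luciferase luminescence was read after 30 minutes at room temperature.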

Assay [14] can be described thus: qHTS RealTime-Glo MT Cell Viability Assay in HEK293 cells - 32 hour (AID 1224868). Also: nearly all actives have a fitted effect of over 50% in size. Also: potency is read from the fitted curve at half-maximal effect. The method, boiled down:
(§3)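 HEK293 cells seeded with NanoLuc/prosubstrate reagent, rested 5 h at 37 C, then dosed and kept at 37 C up to 40 h. Nonlytic real-time luminescence from viable cells read at 0, 8, 16, 24, 32 and 40 h.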

A short description of assay [15]: A CellTox Green Cytotoxicity Assay to monitor cytotoxicity in HEK293 cells - 40 hour (AID 1224871). Also: nearly all actives have a fitted effect of over 45% in size. Also: potency is read from the fitted curve at half-maximal effect. The method, boiled down: as §1
Assay [16] can be described thus: qHTS RealTime-Glo MT Cell Viability Assay in HEK293 cells - 16 hour (AID 1224872). Also: nearly all actives have a fitted effect of over 50% in size. Also: potency is read from the fitted curve at half-maximal effect. The method, boiled down:
as §3

Assay [17] in a line: qHTS RealTime-Glo MT Cell Viability Assay in HepG2 cells - 24 hour (AID 1224867). Also: nearly all actives have a fitted effect of over 50% in size. Also: potency is read from the fitted curve at half-maximal effect. The method, boiled down: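 HepG2 cells (600/well) were dispensed with RealTime-Glo reagents, incubated 5 h at 37 °C, then treated with compounds in DMSO for up to 40 h. Nonlytic NanoLuc luminescence reflecting viable cells was read at each stated time point.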
The nature of assay [18]: qHTS RealTime-Glo MT Cell Viability Assay in HepG2 cells - 8 hour (AID 1224873). Also: nearly all actives have a fitted effect of over 55% in size. Also: potency is read from the fitted curve at half-maximal effect. The gist of the method:
as §2

The nature of assay [19]: qHTS assay to identify small molecule agonists of the hypoxia (HIF-1) signaling pathway (AID 1224846; active = well fitted activation curve with a large enough effect in the signal ratio in the repeat runs, not every such curve was filed as active; the % refers to the signal ratio). The method, boiled down: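 HRE-bla ME-180 beta-lactamase reporter cells in medium with 0.5% dialyzed FBS, pre-incubated 5 h then exposed to compounds 17 h at 37C, 5% CO2; reporter induction read with CCF4-AM FRET substrate.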

Structures are written as SMILES. A number with no mark means an inactive call. Records with an inconclusive call do not appear. Active and inactive are the calls of the source. Unless noted, calls follow the shape of the dose curve; as a rule, active = well fitted curve in the direction sought with a large enough effect in the repeat runs; inconclusive = weak or mixed curves; inactive = no such curve, though single readings can be large; an effect the other way counts as inactive or inconclusive.
% is scaled to controls: 0 for no effect and ±100 for the full control effect.

Thyrotropin receptor (Homo sapiens), sequence (P16473 whole entry, looked up): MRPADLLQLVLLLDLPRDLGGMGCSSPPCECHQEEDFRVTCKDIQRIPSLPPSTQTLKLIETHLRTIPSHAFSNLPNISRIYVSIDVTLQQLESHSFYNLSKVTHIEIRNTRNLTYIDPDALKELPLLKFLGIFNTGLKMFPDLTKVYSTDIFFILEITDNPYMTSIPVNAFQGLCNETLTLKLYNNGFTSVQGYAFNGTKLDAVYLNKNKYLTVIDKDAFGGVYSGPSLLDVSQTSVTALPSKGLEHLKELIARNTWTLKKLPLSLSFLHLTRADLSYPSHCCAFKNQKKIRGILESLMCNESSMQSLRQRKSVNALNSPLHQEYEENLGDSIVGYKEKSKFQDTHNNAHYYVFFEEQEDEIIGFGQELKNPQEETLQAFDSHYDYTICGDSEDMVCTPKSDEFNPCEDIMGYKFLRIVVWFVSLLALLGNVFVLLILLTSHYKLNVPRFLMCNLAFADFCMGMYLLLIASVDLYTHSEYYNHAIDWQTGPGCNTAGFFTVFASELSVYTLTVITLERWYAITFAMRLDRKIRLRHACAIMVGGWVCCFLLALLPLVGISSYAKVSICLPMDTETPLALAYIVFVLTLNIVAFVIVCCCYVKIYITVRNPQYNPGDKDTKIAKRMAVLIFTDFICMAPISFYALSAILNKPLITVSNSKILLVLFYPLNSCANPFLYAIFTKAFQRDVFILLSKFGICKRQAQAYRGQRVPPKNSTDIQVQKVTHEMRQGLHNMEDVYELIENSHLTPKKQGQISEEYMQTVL

With `O=C(Nc1ccccc1)c1cc(Cl)ccc1O`, the Potency in [1] was 17.2 µM (active); in assay [6], 25.3 µM (active); in [8], 49 µM (active); in assay [9], 21.9 µM (active). Also, the Potency entry in assay [2], in assay [3], in [4], in assay [5], in assay [7] and in assay [10] was “inactive” each time. Moreover, the Potency entry in assay [11] is “inactive”.
With `C=CCc1cc(S(=O)(=O)c2ccc(O)c(CC=C)c2)ccc1O`, the Potency entry in [1], in assay [2], in assay [3], in [4], in assay [5] and in assay [7] was “inactive” throughout. In addition, the Potency entry in assay [15], in [10] and in [11] was “inactive” in each case. For the same molecule, the Potency in [12] is 61.1 µM (active); in assay [14], 27.5 µM (active); in assay [16], 27.5 µM (active); in assay [9], 24.5 µM (active). For the same molecule, in assay [13], the activity change, positive = activation is -45.3%.
In the case of `CN(C)CCOc1ccc(/C(=C(/CCCl)c2ccccc2)c2ccccc2)cc1`, the Potency in [1] was 57.2 µM (active); in assay [4] it was 40.9 µM (active); in [6], 94.3 µM (active); in [12], 51 µM (active); in assay [17], 40.9 µM (active); in assay [14], 36.4 µM (active). Also, the Potency was 40.9 µM (active) in assay [8]; 45.8 µM (active) in assay [15]; 36.4 µM (active) in assay [16]; 36.4 µM (active) in assay [18]; 40.9 µM (active) in assay [9]; 45.8 µM (active) in assay [10]. Further, in [11], the Potency was 32.5 µM (active). Besides, the Potency entry in [2], in assay [3] and in assay [7] was “inactive” each time. In addition, the activity change, positive = activation in assay [13] was -52.6%.
For the molecule `CC(C)(C)c1cc(CCC(=O)OCCSCCOC(=O)CCc2cc(C(C)(C)C)c(O)c(C(C)(C)C)c2)cc(C(C)(C)C)c1O`, the Potency result in assay [1], in [2], in assay [3], in [4], in assay [5] and in [19] was “inactive” throughout. For the same molecule, the Potency entry in assay [6], in [12], in assay [17], in assay [14], in [7] and in [15] was “inactive” in each case. The Potency result in [10] and in [11] was “inactive” each time. Also, in [13], the activity change, positive = activation was -3.83% [at 42.5 µM]. Moreover, the max response in assay [9] was 2.76%.
As for `Cc1ccc(S(=O)(=O)C(I)I)cc1`, the Potency in assay [1] was 48.6 µM (active); in [3] it was 3.06 µM (active); in assay [4], 13.8 µM (active); in assay [5], 16 µM (active); in assay [6] it was 22.5 µM (active); in [12], 61.1 µM (active). The Potency in assay [17] was 11 µM (active); in [14], 12.3 µM (active); in assay [8], 12.3 µM (active); in [15], 19.5 µM (active); in [16] it was 15.5 µM (active); in assay [18], 12.3 µM (active). For the same molecule, the Potency was 8.71 µM (active) in assay [9], 34.7 µM (active) in [10] and 54.9 µM (active) in assay [11]. Further, the Potency result in [2] and in assay [7] was “inactive” each time. The activity change, positive = activation in assay [13] was -77.2%.
As to `C=CC(=O)O[C@H]1C[C@@H]2CC[C@@]1(C)C2(C)C`, the Potency result in [1], in assay [2], in assay [4], in [19], in assay [6] and in assay [12] was “inactive” each time. The Potency result in assay [17], in assay [14], in assay [7], in [8], in assay [16] and in [18] was “inactive” throughout. Moreover, the Potency entry in [10] and in assay [11] was “inactive” each time. For the same molecule, the activity change, positive = activation in assay [13] was 1.18%. For the same molecule, in assay [9], the max response is 3.56%.
Take `CCOC(=O)C1=NN(c2ccc(Cl)cc2Cl)C(C)(C(=O)OCC)C1` (stereo unspecified): the Potency entry in [1], in assay [2], in [4], in [5], in [19] and in [17] was “inactive” each time. In addition, the Potency entry in assay [7], in [8], in [15], in assay [18], in assay [10] and in assay [11] was “inactive” in each case. Also, the Potency is 113 µM (active) in assay [6] and 48.6 µM (active) in assay [12].
